Test results taken from PMC4336329 (PLoS ONE, 2015).
The campaign covered roughly 310,000 compounds. About 14,000 (4.5%) showed an effect of 50% or more. The effect is printed as a negative number. For the sample, strong results were picked, then their nearest neighbours and some compounds at random.

Each compound was assayed against human ether-à-go-go-related gene (hERG) potassium channel (human, UniProt Q12809) (assay: primary screen, population patch clamp on CHO cells stably expressing hERG; higher = less effect of the substance).
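Further: peak tail current of the secondary pulse compared with the same well before compound.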

human ether-à-go-go-related gene (hERG) potassium channel, sequence (Q12809 whole entry, looked up): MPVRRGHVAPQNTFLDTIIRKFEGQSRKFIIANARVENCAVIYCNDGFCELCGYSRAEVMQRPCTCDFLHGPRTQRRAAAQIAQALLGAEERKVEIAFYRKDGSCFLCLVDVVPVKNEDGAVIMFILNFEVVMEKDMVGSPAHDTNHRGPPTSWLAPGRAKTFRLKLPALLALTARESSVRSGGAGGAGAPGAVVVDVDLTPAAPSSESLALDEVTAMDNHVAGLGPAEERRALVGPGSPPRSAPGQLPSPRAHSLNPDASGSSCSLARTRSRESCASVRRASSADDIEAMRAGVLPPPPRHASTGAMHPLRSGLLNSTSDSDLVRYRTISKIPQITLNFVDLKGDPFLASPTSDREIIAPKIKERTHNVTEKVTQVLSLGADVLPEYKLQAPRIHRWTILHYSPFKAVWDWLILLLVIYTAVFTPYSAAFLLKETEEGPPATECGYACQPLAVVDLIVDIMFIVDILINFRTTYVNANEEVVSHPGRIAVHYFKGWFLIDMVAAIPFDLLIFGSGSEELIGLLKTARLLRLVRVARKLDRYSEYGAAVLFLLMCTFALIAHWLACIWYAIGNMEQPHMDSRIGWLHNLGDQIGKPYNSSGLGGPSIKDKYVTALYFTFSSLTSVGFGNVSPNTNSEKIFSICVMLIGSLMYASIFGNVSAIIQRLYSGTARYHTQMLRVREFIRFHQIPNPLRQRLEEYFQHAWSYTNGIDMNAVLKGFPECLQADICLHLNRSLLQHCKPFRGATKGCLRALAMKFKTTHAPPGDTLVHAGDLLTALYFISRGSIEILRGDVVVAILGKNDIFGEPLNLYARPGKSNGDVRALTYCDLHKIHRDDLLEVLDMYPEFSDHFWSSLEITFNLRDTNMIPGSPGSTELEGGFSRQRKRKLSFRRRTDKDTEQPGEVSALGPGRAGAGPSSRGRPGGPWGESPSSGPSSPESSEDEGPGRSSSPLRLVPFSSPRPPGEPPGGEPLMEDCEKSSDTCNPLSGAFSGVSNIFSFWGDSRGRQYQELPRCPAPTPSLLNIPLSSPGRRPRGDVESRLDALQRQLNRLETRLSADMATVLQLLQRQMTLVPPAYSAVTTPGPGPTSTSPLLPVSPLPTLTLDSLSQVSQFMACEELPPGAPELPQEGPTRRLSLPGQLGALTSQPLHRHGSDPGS

SMILES	hERG current change (%, negative = inhibition) at 10uM
Cc1cccc2sc(NNC(=O)c3cc(-c4cccs4)nc4ccccc34)nc12	13.4%
CCNS(=O)(=O)c1ccc(CCC(=O)N2CCN(c3ccccc3)CC2)cc1	-16.8%
O=C(Nc1ccccc1Oc1cccnc1)C1CCCN(C/C=C/c2ccc(F)cc2)C1 (centres unmarked)	-76.9%
CCN=C(NCC)SC1CC(=O)N(c2ccc(OC)cc2)C1=O (centres unmarked)	0.718%
COCCSc1ccccc1C(=O)Nc1ccncc1	16.4%
CCOC(=O)N1CCN(C(=O)/C(=C/c2ccc(Br)cc2)NC(=O)c2ccc(OC)cc2)CC1	-78.2%
COC(=O)c1ccc(Nc2cc(C)nc3ccc(C)cc23)cc1.Cl	-55.6%
CS(=O)(=O)N1N=C(c2ccccc2)CC1c1ccc2c(c1)OCO2 (centres unmarked)	13.9%
Cc1cnc(C(=O)N2CCCC(C(=O)c3ccc(C(F)(F)F)cc3)C2)cn1 (centres unmarked)	-17.7%
Cc1cc(OCC(=O)Nc2cccnc2)c2c(C)cc(=O)oc2c1	4.24%
CCN1CCN(CCCN(Cc2cccs2)C(=S)Nc2ccccc2C)CC1	-54.4%
Cn1nc(-c2ccc(N3CCOCC3)c(NS(=O)(=O)c3ccc(Cl)cc3)c2)c2ccccc2c1=O	-9.74%
O=S(=O)(c1cccc(Br)c1)N1CCN(c2ccnc3cc(Cl)ccc23)CC1	8.43%
CC(C)c1ccccc1OCCCCCN1CCOCC1	-13.5%
N=c1c2c(-c3ccccc3)c(-c3ccccc3)n(Cc3ccco3)c2ncn1CCO	-71%
Cc1ccn2c(C(=O)N/N=C\c3cccs3)c(C)nc2c1	-7.56%
COc1cc(OC)cc(C(=O)N2CCN(Cc3ccccc3[N+](=O)[O-])CC2)c1.O=C(O)C(=O)O	-46.5%
O=C(Nc1cccc(-c2cccc(F)c2)c1)C1CCN(C2CCOCC2)CC1	-75%
O=C(Nc1ccnn1C1CCN(C2CCOCC2)CC1)c1cccc(F)c1	-1.9%
COCC(=O)N1CCC(Oc2ccc(C(=O)N3CCCCCCC3)cc2)CC1	22.7%

SMILES	hERG current change (%, negative = inhibition) at 10uM
O=C(NC1CCCc2c1cnn2-c1ccccc1F)c1ccccn1 (centres unmarked)	5.09%
C[C@H](NC(=O)N1CCn2c1nc1ccccc12)C(=O)NCc1ccc(F)cc1	-29.6%
Cn1c(SCCCC(=O)c2ccc(F)cc2)nnc1-c1ccncc1	-59.6%
CCCCN(C)C(=O)c1cn(CC)c2ccc(S(=O)(=O)N(C)C)cc2c1=O	8.08%
COc1ccc(/C=C(\NC(=O)c2ccc(OC)cc2)C(=O)N2CCCCC2)cc1	-3.21%
CCc1c(C)n([O-])c2c([n+]1=O)CCC2	13.1%
CSc1ccc(CN2CCC(n3nccc3NC(=O)c3ccccc3C)CC2)cc1	-75%
COCCNC(=O)c1c[nH]c2ccc(S(=O)(=O)N3CCc4ccccc43)cc2c1=O	6.11%
Cc1ccc(Nc2cccccc2=O)cc1	-4.5%
OCC1(CCOc2ccccc2)CCN(Cc2ccc3cccc(F)c3n2)CC1	-83%
COc1cc(/C=N/NC(=S)NCCc2ccccc2)cc(OC)c1OC	8.26%
O/N=C/c1ccccc1OCc1ccc(Cl)cc1	5.5%
COC(=O)c1nn(-c2ccccc2)c(Cl)c1/C=N/OCc1ccc(Cl)cc1Cl	20.6%
COc1ccc(-n2nc(C(=O)NCC(=O)NC3CCCC(C)C3C)c3ccccc3c2=O)cc1 (centres unmarked)	8.55%
CCCNC(=O)c1ccc2c(c1)ncn2-c1ccccc1OC	-60.3%
CC(C)CC(=O)Nc1ccnn1C1CCN(C(=O)c2ccc(Cl)cc2F)CC1	-30.4%
CCN(CC(=O)NCc1ccc(F)cc1)C(=O)C(C)Oc1cccc(Cl)c1 (centres unmarked)	-54.4%
Cn1ccnc1C(=O)c1cc(=O)c2ccccc2o1	8.14%
COc1ccccc1NC(=O)CCN1C(=O)/C(=C/c2cc(OC)c(OC)c(OC)c2)SC1=S	13.8%
O=C(CCCCCN1C(=O)c2ccccc2C1=O)Nc1ccc(S(=O)(=O)N2CCCCC2)cc1	-46.6%

SMILES	hERG current change (%, negative = inhibition) at 10uM
O=C(/C(=N\Nc1ccc(Br)cc1)Sc1nnnn1-c1ccccc1)c1ccccc1	13.8%
Cn1nc(C(=O)Nc2nc3ccc(S(C)(=O)=O)cc3s2)ccc1=O	-20.7%
COc1ccc(NC(=O)CCc2nnc3ccc(N4CCC(C)CC4)nn23)cc1	-22.9%
C=CCOc1ccc(CN(C)c2ccc(S(=O)(=O)N3CCN(C)CC3)cc2[N+](=O)[O-])cc1	6.82%
CCN(CC)c1ccc(C(=O)OCC(=O)Nc2sccc2C#N)cc1	12.2%
Cc1noc(NC(=O)c2ccccc2C(F)(F)F)c1C#N	-46%
O=C(Nc1cccc(-n2cccn2)c1)C1CCCN(Cc2ccccc2F)C1 (centres unmarked)	-30.4%
CCOC(=O)Cn1c(C)nc2c(C(=O)OCC)sc(C)c2c1=O	-5%
CCOC(=O)C1=C(O)/C(=C/c2ccc(OCC(=O)Nc3ccc(C)cc3)cc2)N=C1C	10.6%
CCN(CC(=O)Nc1ccccc1OC)C(=O)CSCc1ccc(C)cc1	-2.36%
Oc1ccc(Br)cc1CN1CCCCCCC1	-47.6%
Cc1cccc(NC(=O)CNC(=O)c2ccc(-n3cncn3)c([N+](=O)[O-])c2)c1C	-9.18%
CC(C)(C)CN1CCN(Cc2c[nH]c3ccccc23)CC1CCO (centres unmarked)	15.5%
O=C(NC1CCCCC1)c1ccc(COc2ccccc2)o1	2.32%
O=C(NC(=S)N1CCN(c2ccc(Cl)cc2[N+](=O)[O-])CC1)c1ccco1	-68.4%
Cn1c(Br)nc2c1c(=O)n(Cc1ccccc1)c(=O)n2C	-10.2%
Cc1[nH]c2ccccc2c1C(=O)CN1CCCC1	5.09%
Cc1ccc(/C=C/C(=O)Nc2ccc([N+](=O)[O-])cc2)o1	-1.05%
COc1ccc(-c2nnc(SCc3ccc(C(=O)O)cc3)o2)cc1OC	13.7%
